# Assay results published in the supplement of paper PMC8728848.
# Many of the other results were omitted from the sample, so the strongest signals are more common in it than they were.
# B1: Arath Fbox (Arabidopsis thaliana), NP_178341.1 (protein)
# chain: EFTWGRKRRVKSESSPFDSFPEDCISYIISFTNPRDACVAATVSKTFESTVKSDIIWEKFLPADYESLIPPSRVFSSKKELYFSLCNDPVLFDDDKKSVWLEKASGKRCLMLSAMNLSIIWGDNPQYWQWIPIPESRFEKVAKLRDVCWFEIRGRTNTRVLSPRTRYSAYIVFKGVDKCYGFQNVAIEAAVGVVGQEPSRRLICFSEAIRRGRRNVVKPKQREDGWMEIELGEFFNDGGIMDNDEIEMSALETKQLNRKCGLIIQGIEIRPAKILAAAAASFLEQKLISEEDLNSAVDHHHHHH
# Assays:
# Assay in all cases: glycan array binding signal (z-score within array); higher = stronger binding
# Settings in all cases: glycan notation: IUPAC condensed, linker removed
# [1] = target: Fuc(a1-2)Gal(b1-3)GalNAc(a1-3)[Fuc(a1-2)]Gal(b1-4)Glc
# How it was run: (§1)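 Glycan array binding is given as a within-array Z-score, which can be read as non-binding when negative. The arrays, 3228 of them, came from the Consortium for Functional Glycomics database and were retained only where the protein sequence was available. Z-scores were averaged across arrays of the same protein sequence at different concentrations or buffers and across linkers.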
# [2] = target: Fuc(a1-2)Gal(b1-3)GalNAc(b1-4)[Neu5Ac(a2-3)]Gal(b1-4)Glc
# How it was run: as §1
# [3] = target: Fuc(a1-2)Gal(b1-3)GlcNAc(b1-3)[Neu5Ac(a2-6)Gal(b1-4)GlcNAc(b1-6)]Gal(b1-4)Glc
# How it was run: as §1
# Fuc(a1-2)Gal(b1-4)GlcNAc = target: Fuc(a1-2)Gal(b1-4)GlcNAc
# How it was run: as §1
# [4] = target: Fuc(a1-2)[Gal(a1-3)]Gal(b1-3)GlcNAc(b1-6)GalNAc
# How it was run: as §1
# [5] = target: Fuc(a1-2)[Gal(a1-4)]Gal(b1-4)GlcNAc
# How it was run: as §1
# [6] = target: Fuc(a1-2)[GalNAc(a1-3)]Gal(b1-3)GlcNAc(b1-6)GalNAc
# How it was run: as §1
# [7] = target: Fuc(a1-2)[GalNAc(a1-3)]Gal(b1-4)GlcNAc
# How it was run: as §1
# [8] = target: Fuc(a1-2)[GalNAc(a1-3)]Gal(b1-4)GlcNAc(b1-3)Gal(b1-4)GlcNAc
# How it was run: as §1
# [9] = target: Fuc(a1-2)[GalNAc(a1-3)]Gal(b1-4)GlcNAc(b1-6)GalNAc
# How it was run: as §1
# Gal(a1-3)Gal(b1-3)GlcNAc = target: Gal(a1-3)Gal(b1-3)GlcNAc
# How it was run: as §1
# [10] = target: Gal(a1-3)Gal(b1-3)[Fuc(a1-4)]GlcNAc(b1-2)Man(a1-3)[Gal(a1-3)Gal(b1-3)[Fuc(a1-4)]GlcNAc(b1-2)Man(a1-6)]Man(b1-4)GlcNAc(b1-4)GlcNAc
# How it was run: as §1
# [11] = target: Gal(a1-3)Gal(b1-4)[Fuc(a1-3)]GlcNAc(b1-2)Man(a1-3)[Gal(a1-3)Gal(b1-4)[Fuc(a1-3)]GlcNAc(b1-2)Man(a1-6)]Man(b1-4)GlcNAc(b1-4)GlcNAc
# How it was run: as §1
# [12] = target: Gal(a1-4)Gal(b1-4)GlcNAc(b1-2)Man(a1-3)[Gal(a1-4)Gal(b1-4)GlcNAc(b1-2)Man(a1-6)]Man(b1-4)GlcNAc(b1-4)GlcNAc
# How it was run: as §1
# [13] = target: Gal(b1-3)GlcNAc(a1-6)Gal(b1-4)GlcNAc
# How it was run: as §1
# [14] = target: Gal(b1-3)GlcNAc(b1-2)Man(a1-3)[Gal(b1-3)GlcNAc(b1-2)Man(a1-6)]Man(b1-4)GlcNAc(b1-4)[Fuc(a1-6)]GlcNAc
# How it was run: as §1
# [15] = target: Gal(b1-3)GlcNAc(b1-3)Gal(b1-4)[Fuc(a1-3)]GlcNAc
# How it was run: as §1
# [16] = target: Gal(b1-3)[Fuc(a1-4)]GlcNAc(b1-2)Man
# How it was run: as §1
# [17] = target: Gal(b1-4)GlcNAc(b1-2)Man(a1-3)Man(b1-4)GlcNAc(b1-4)GlcNAc
# How it was run: as §1
# [18] = target: Gal(b1-4)GlcNAc(b1-2)[Gal(b1-4)GlcNAc(b1-4)]Man(a1-3)[GlcNAc(b1-4)][Gal(b1-4)GlcNAc(b1-2)Man(a1-6)]Man(b1-4)GlcNAc(b1-4)GlcNAc
# How it was run: as §1
# [19] = target: Gal(b1-4)GlcNAc(b1-3)Gal(b1-3)GalNAc
# How it was run: as §1
# [20] = target: Gal(b1-4)GlcNAc(b1-3)Gal(b1-4)GlcNAc(b1-2)Man(a1-3)[Gal(b1-4)GlcNAc(b1-3)Gal(b1-4)GlcNAc(b1-2)Man(a1-6)]Man(b1-4)GlcNAc(b1-4)[Fuc(a1-6)]GlcNAc
# How it was run: as §1
# [21] = target: Gal(b1-4)GlcNAc(b1-3)Gal(b1-4)GlcNAc(b1-2)[Gal(b1-4)GlcNAc(b1-3)Gal(b1-4)GlcNAc(b1-6)]Man(a1-6)[Gal(b1-4)GlcNAc(b1-3)Gal(b1-4)GlcNAc(b1-2)Man(a1-3)]Man(b1-4)GlcNAc(b1-4)GlcNAc
# How it was run: as §1
# [22] = target: Gal(b1-4)GlcNAc(b1-3)Gal(b1-4)GlcNAc(b1-3)Gal(b1-4)GlcNAc(b1-2)[Gal(b1-4)GlcNAc(b1-3)Gal(b1-4)GlcNAc(b1-3)Gal(b1-4)GlcNAc(b1-6)]Man(a1-6)[Gal(b1-4)GlcNAc(b1-3)Gal(b1-4)GlcNAc(b1-3)Gal(b1-4)GlcNAc(b1-2)Man(a1-3)]Man(b1-4)GlcNAc(b1-4)[Fuc(a1-6)]GlcNAc
# How it was run: as §1
# [23] = target: Gal(b1-4)GlcNAc(b1-3)Gal(b1-4)GlcNAc(b1-3)Gal(b1-4)GlcNAc(b1-3)Gal(b1-4)GlcNAc(b1-2)[Gal(b1-4)GlcNAc(b1-3)Gal(b1-4)GlcNAc(b1-3)Gal(b1-4)GlcNAc(b1-3)Gal(b1-4)GlcNAc(b1-6)]Man(a1-6)[Gal(b1-4)GlcNAc(b1-3)Gal(b1-4)GlcNAc(b1-3)Gal(b1-4)GlcNAc(b1-3)Gal(b1-4)GlcNAc(b1-2)Man(a1-3)]Man(b1-4)GlcNAc(b1-4)[Fuc(a1-6)]GlcNAc
# How it was run: as §1
# [24] = target: Gal(b1-4)GlcNAc(b1-3)Gal(b1-4)GlcNAc(b1-3)Gal(b1-4)GlcNAc(b1-3)Gal(b1-4)GlcNAc(b1-3)Gal(b1-4)GlcNAc(b1-2)Man(a1-3)[Gal(b1-4)GlcNAc(b1-3)Gal(b1-4)GlcNAc(b1-3)Gal(b1-4)GlcNAc(b1-3)Gal(b1-4)GlcNAc(b1-3)Gal(b1-4)GlcNAc(b1-2)Man(a1-6)]Man(b1-4)GlcNAc(b1-4)GlcNAc
# How it was run: as §1
# [25] = target: Gal(b1-4)GlcNAc(b1-3)Gal(b1-4)GlcNAc(b1-3)GalNAc
# How it was run: as §1
binder,measurement,setting,value
B1,glycan array binding signal (z-score),[1],-0.513
same,glycan array binding signal (z-score),[2],-0.123
same,glycan array binding signal (z-score),[3],-0.599
same,glycan array binding signal (z-score),Fuc(a1-2)Gal(b1-4)GlcNAc,0.005
same,glycan array binding signal (z-score),[4],0.025
same,glycan array binding signal (z-score),[5],0.262
same,glycan array binding signal (z-score),[6],-0.626
same,glycan array binding signal (z-score),[7],-0.433
same,glycan array binding signal (z-score),[8],-0.64
same,glycan array binding signal (z-score),[9],-0.711
same,glycan array binding signal (z-score),Gal(a1-3)Gal(b1-3)GlcNAc,12
same,glycan array binding signal (z-score),[10],3.32
same,glycan array binding signal (z-score),[11],0.161
same,glycan array binding signal (z-score),[12],0.198
same,glycan array binding signal (z-score),[13],0.001
same,glycan array binding signal (z-score),[14],3.36
same,glycan array binding signal (z-score),[15],-0.717
same,glycan array binding signal (z-score),[16],2.33
same,glycan array binding signal (z-score),[17],-0.673
same,glycan array binding signal (z-score),[18],-0.348
same,glycan array binding signal (z-score),[19],-0.431
same,glycan array binding signal (z-score),[20],3.33
same,glycan array binding signal (z-score),[21],2.73
same,glycan array binding signal (z-score),[22],2.13
same,glycan array binding signal (z-score),[23],2.36
same,glycan array binding signal (z-score),[24],2.6
same,glycan array binding signal (z-score),[25],0.46
